Source: PubChem BioAssay AID1159580 (chemical genetic matrix, 2015)
The whole screen tested about 5,500 compounds, of which about 2,000 (36%) were called active. Another 18% or so got no clear call; they are omitted. Cut-off read from the data, not from the text of the source: active = normalized growth mostly below about 0.91 (no sharp cut-off); inconclusive = no clear call, values can overlap the other calls; inactive = mostly above about 0.92. The list shows a part of the results.

Assay: chemical genetic growth profiling, strain panel (AID 1159580);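 note: tested at 20 µM; growth read once vehicle control cultures reached saturation at 30 °C; 1 = growth at the plate median or of vehicle wells; lower values mean less growth of the strain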
Conditions: S. cerevisiae deletion strains, growth OD
[1] = locus YDL101C, strain DUN1, stronger effect = lower value
[2] = locus YHR030C, strain SLT2, stronger effect = lower value
[3] = locus YDR150W, strain NUM1, stronger effect = lower value
[4] = locus YGR078C, strain PAC10, stronger effect = lower value

Measured: normalized growth

O=C(ON=C1CCCCC1)c1ccc([N+](=O)[O-])cc1
active: [2] 0.576 | locus YLR113W, strain HOG1, stronger effect = lower value 0.69 | locus YPL256C, strain CLN2, stronger effect = lower value 0.829
inactive: locus YAR019C, strain CDC15, stronger effect = lower value 0.949 | locus YBL105C, strain PKC1, stronger effect = lower value 0.959 | locus YBR135W, strain CKS1, stronger effect = lower value 0.947 | locus YBR136W, strain MEC1, stronger effect = lower value 0.956 | locus YBR160W, strain CDC28, stronger effect = lower value 0.959 | locus YDL017W, strain CDC7, stronger effect = lower value 0.952 | locus YDL028C, strain MPS1, stronger effect = lower value 0.95 | [1] 0.954 | locus YDL108W, strain KIN28, stronger effect = lower value 0.948 | locus YDL132W, strain cdc53, stronger effect = lower value 0.944 | locus YDL214C, strain PRR2, stronger effect = lower value 0.849 | locus YDR052C, strain DBF4, stronger effect = lower value 0.962 | locus YDR054C, strain cdc34, stronger effect = lower value 0.948 | locus YDR226W, strain ADK1, stronger effect = lower value 0.948 | locus YDR477W, strain SNF1, stronger effect = lower value 0.833 | locus YER123W, strain YCK3, stronger effect = lower value 0.817 | locus YER133W, strain GLC7, stronger effect = lower value 0.762 | locus YFL009W, strain cdc4, stronger effect = lower value 0.942 | locus YFL029C, strain CAK1, stronger effect = lower value 0.938 | locus YFR003C, strain YPI1, stronger effect = lower value 0.953 | locus YFR019W, strain FAB1, stronger effect = lower value 0.886 | locus YFR028C, strain CDC14, stronger effect = lower value 0.942 | locus YGR040W, strain KSS1, stronger effect = lower value 0.828 | locus YGR052W, strain FMP48, stronger effect = lower value 0.843 | locus YGR092W, strain DBF2, stronger effect = lower value 0.889 | locus YHR079C, strain IRE1, stronger effect = lower value 0.784 | locus YHR082C, strain KSP1, stronger effect = lower value 0.901 | locus YHR205W, strain SCH9, stronger effect = lower value 0.829 | locus YIL147C, strain SLN1, stronger effect = lower value 0.946 | locus YJL095W, strain BCK1, stronger effect = lower value 0.771 | locus YJL128C, strain PBS2, stronger effect = lower value 0.981 | locus YJL157C, strain FAR1, stronger effect = lower value 0.82 | locus YJR016C, strain ILV3, stronger effect = lower value 0.953 | locus YJR066W, strain TOR1 (second series), stronger effect = lower value 0.814 | locus YJR066W, strain TOR1, stronger effect = lower value 0.838 | locus YKL048C, strain ELM1, stronger effect = lower value 0.974 | locus YKL067W, strain YNK1, stronger effect = lower value 0.865 | locus YKL101W, strain HSL1, stronger effect = lower value 0.881 | locus YKL193C, strain SDS22, stronger effect = lower value 0.934 | locus YKL203C, strain TOR2, stronger effect = lower value 0.888 | locus YLR133W, strain CKI1, stronger effect = lower value 0.874 | locus YLR403W, strain SFP1, stronger effect = lower value 0.783 | locus YML070W, strain DAK1, stronger effect = lower value 0.819 | locus YMR001C, strain CDC5, stronger effect = lower value 0.947 | locus YMR205C, strain PFK2 (second series), stronger effect = lower value 0.876 | locus YMR277W, strain FCP1, stronger effect = lower value 0.938 | locus YNL006W, strain LST8, stronger effect = lower value 0.943 | locus YNL020C, strain ARK1, stronger effect = lower value 0.876 | locus YNL161W, strain CBK1, stronger effect = lower value 0.941 | locus YNL183C, strain NPR1, stronger effect = lower value 0.916 | locus YNL207W, strain RIO2, stronger effect = lower value 0.944 | locus YNL222W, strain SSU72, stronger effect = lower value 0.948 | locus YNL307C, strain MCK1 (second series), stronger effect = lower value 0.851 | locus YOL078W, strain AVO1, stronger effect = lower value 0.937 | locus YOL136C, strain PFK27, stronger effect = lower value 0.85 | locus YOR061W, strain CKA2, stronger effect = lower value 0.867 | locus YOR119C, strain RIO1, stronger effect = lower value 0.877 | locus YOR231W, strain MKK1, stronger effect = lower value 0.826 | locus YOR329C, strain SCD5, stronger effect = lower value 0.949 | locus YPL031C, strain PHO85, stronger effect = lower value 0.78 | locus YPL153C, strain RAD53, stronger effect = lower value 0.794 | locus YPL204W, strain HRR25, stronger effect = lower value 0.784 | locus YPL209C, strain IPL1, stronger effect = lower value 0.952 | locus YPR025C, strain CCL1, stronger effect = lower value 0.948 | locus YPR106W, strain ISR1, stronger effect = lower value 0.969 | locus YPR111W, strain DBF20, stronger effect = lower value 0.968 | strain NNK1, stronger effect = lower value 0.972 | strain TSCII, stronger effect = lower value 0.936

O=[N+]([O-])c1ccc(S(=O)(=O)N2CCCCC2)cc1
inactive: locus YAL013W, strain DEP1, stronger effect = lower value 0.994 | locus YBR229C, strain ROT2, stronger effect = lower value 0.985 | locus YCL061C, strain MRC1, stronger effect = lower value 0.976 | [1] 0.977 | locus YDL134C, strain PPH21, stronger effect = lower value 1 | [3] 0.962 | locus YEL061C, strain CIN8, stronger effect = lower value 0.978 | [4] 1 | locus YGR229C, strain SMI1, stronger effect = lower value 1 | [2] 1 | locus YHR087W, strain rtc3, stronger effect = lower value 0.994 | locus YJL187C, strain SWE1, stronger effect = lower value 0.982 | locus YJR043C, strain POL32, stronger effect = lower value 0.992 | locus YJR075W, strain HOC1, stronger effect = lower value 0.985 | locus YKL190W, strain CNB1, stronger effect = lower value 1 | locus YLR039C, strain RIC1, stronger effect = lower value 1.01 | locus YLR058C, strain SHM2 (second series), stronger effect = lower value 0.997 | locus YLR085C, strain ARP6, stronger effect = lower value 0.925 | locus YLR262C, strain YPT6, stronger effect = lower value 1.03 | locus YML094W, strain GIM5, stronger effect = lower value 0.999 | locus YMR219W, strain ESC1, stronger effect = lower value 0.989 | locus YMR263W, strain SAP30, stronger effect = lower value 0.972 | locus YMR307W, strain GAS1, stronger effect = lower value 0.943 | locus YNL128W, strain TEP1, stronger effect = lower value 1 | locus YNL153C, strain GIM3, stronger effect = lower value 0.975 | locus YNL298W, strain CLA4 (second series), stronger effect = lower value 0.991 | locus YNL322C, strain KRE1, stronger effect = lower value 0.996 | locus YNR030W, strain Alg12, stronger effect = lower value 0.989 | locus YPL055C, strain LGE1, stronger effect = lower value 0.976 | locus YPL241C, strain CIN2, stronger effect = lower value 0.991 | locus YPR135W, strain CTF4, stronger effect = lower value 0.938

O=[N+]([O-])c1ccc(O[C@@H]2O[C@H](CO)[C@@H](O)[C@H](O)[C@H]2F)c([N+](=O)[O-])c1
inactive: locus YAL040C, strain CLN3, stronger effect = lower value 0.994 | locus YCL061C, strain MRC1 (second series), stronger effect = lower value 0.991 | [3] 0.991 | locus YDR363W, strain ESC2, stronger effect = lower value 1.03 | locus YER002W, strain NOP16, stronger effect = lower value 0.969 | [4] 1.01 | locus YNL175C, strain NOP13, stronger effect = lower value 0.986 | locus YNL197C, strain WHI3, stronger effect = lower value 0.995 | locus YNL224C, strain SQS1, stronger effect = lower value 0.984 | locus YOR083W, strain WHI5 (second series), stronger effect = lower value 1.02
